14 compounds from PubChem BioAssay (EPA / NIEHS) can be followed below.

Activity calls are given as the source filed them. How the source made its calls: active means hit-call score of the fitted dose curve at least 0.9, where 1 is the maximum; inactive means score below 0.9.

A short description of assay [1]: BSK_LPS_SRB: Viability Assessment in the BioMAP Diversity Plus: LPS Assay (AID 2283079).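 Further: total protein by sulforhodamine B absorbance as a cytotoxicity measure; measured one day after compound addition; fitted in both directions against DMSO so loss or gain of signal counts.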 To be noted: primary human HUVEC with PBMC. Summed up:
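Co-culture of human umbilical vein endothelial cells and PBMC, read 24 h after dosing. Total protein by 0.1% SRB staining after 10% TCA fixation, absorbance at 560 nm; bidirectional fit against DMSO.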

Read-out in assay [2]: Interleukin-1 alpha (IL1a), IL1A (gene 3552)
Put plainly: BSK_LPS_IL1a: BioMAP Diversity Plus: LPS Assay for Interleukin-1 alpha (IL1a) Biomarker Activity (AID 2283080). The settings on record: primary human HUVEC with PBMC; actives raise or lower the signal. Summed up:
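Human umbilical vein endothelial cells co-cultured with PBMC and stimulated with LPS; IL-1a measured by ELISA 24 h after dosing. Bidirectional fitting against DMSO; cytotoxicity checked by SRB staining in parallel cultures.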

Read-out in assay [3]: Monocyte Chemoattractant Protein-1 (MCP1), CCL2 (gene 6347)
Kind of assay: BSK_LPS_MCP1: BioMAP Diversity Plus: LPS Assay for Monocyte Chemoattractant Protein-1 (MCP1) Biomarker Activity (AID 2283081).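 On AC50: secreted MCP-1 protein quantified by ELISA in culture supernatant.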 To be noted: primary human HUVEC with PBMC; actives raise or lower the signal. Summed up: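 Human umbilical vein endothelial cells co-cultured with PBMC, LPS-stimulated; secreted MCP-1 measured by ELISA 24 h after compound addition. Bidirectional curve fitting against DMSO baseline; SRB total-protein staining in parallel cultures for cytotoxicity.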

The nature of assay [4]: BSK_LPS_PGE2: BioMAP Diversity Plus: LPS Assay for Prostaglandin E2 (PGE2) Biomarker Activity (AID 2283082). To be noted: primary human HUVEC with PBMC; actives raise or lower the signal. Put shortly: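 HUVEC plus human PBMC co-culture stimulated with LPS; secreted PGE2 quantified by ELISA 24 h after chemical dosing. Activity fitted bidirectionally against DMSO baseline; parallel SRB staining (0.1% SRB after 10% TCA fixation, 560 nm) flags overt cytotoxicity.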

Read-out in assay [5]: Macrophage colony-stimulating factor (MCSF), CSF1 (gene 1435)
Kind of assay: BSK_LPS_MCSF: BioMAP Diversity Plus: LPS Assay for Macrophage colony-stimulating factor (MCSF) Biomarker Activity (AID 2283083). The settings on record: primary human HUVEC with PBMC; actives raise or lower the signal. Put shortly: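 HUVEC–PBMC co-culture, M-CSF measured by ELISA 24 h after chemical dosing. Fitted in both directions relative to DMSO as negative control; overt cytotoxicity assessed by SRB total-protein staining in parallel cultures.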

Read-out in assay [6]: Tissue Factor, F3 (gene 2152)
Kind of assay: BSK_LPS_TissueFactor: BioMAP Diversity Plus: LPS Assay for Tissue Factor Biomarker Activity (AID 2283084). The settings on record: primary human HUVEC with PBMC; actives raise or lower the signal. Summed up: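 Human umbilical vein endothelial cells co-cultured with PBMC were dosed with compound. Cell-surface CD142 was measured by ELISA 24 h later. Activity was fitted bidirectionally against DMSO, with SRB total-protein staining in parallel cultures for cytotoxicity.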

Read-out in assay [7]: Tumor necrosis factor (Homo sapiens) (UniProt P01375)
Put plainly: BSK_LPS_TNFa: BioMAP Diversity Plus: LPS Assay for Tumour Necrosis Factor alpha (TNFa) Biomarker Activity (AID 2283085).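 On AC50: TNFa protein level quantified by ELISA in the co-culture.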 The settings on record: primary human HUVEC with PBMC; actives raise or lower the signal. Summed up: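 Human umbilical vein endothelial cells co-cultured with PBMC and stimulated with LPS. TNFa was measured by ELISA 24 h after chemical dosing, fitted bidirectionally relative to DMSO.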

Read-out in assay [8]: Vascular cell adhesion molecule 1 (VCAM1), VCAM1 (gene 7412)
Put plainly: BSK_LPS_VCAM1: BioMAP Diversity Plus: LPS Assay for Vascular cell adhesion molecule 1 (VCAM1) Biomarker Activity (AID 2283086). To be noted: primary human HUVEC with PBMC; actives raise or lower the signal. Put shortly:
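Human umbilical vein endothelial cells co-cultured with PBMC and stimulated with LPS; VCAM-1 measured by ELISA 24 h after dosing. Bidirectional curve fitting against DMSO baseline; cytotoxicity tracked in parallel by SRB total-protein staining.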

Read-out in another assay: CD38, CD38 (gene 952)
Put plainly: BSK_SAg_CD38: BioMAP Diversity Plus: SAg Assay for CD38 Biomarker Activity (AID 2283087). To be noted: primary human HUVEC with PBMC; actives raise or lower the signal. Summed up:
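Human HUVEC plus PBMC co-culture stimulated with superantigen; CD38 measured by ELISA 24 h after chemical dosing. Fluorescence read-out, bidirectional fit against DMSO; cytotoxicity tracked in parallel by SRB and Alamar Blue.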

Read-out in the next assay: CD40, CD40 (gene 958)
Put plainly: BSK_SAg_CD40: BioMAP Diversity Plus: SAg Assay for CD40 Biomarker Activity (AID 2283088). The settings on record: primary human HUVEC with PBMC; actives raise or lower the signal. Put shortly:
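HUVEC plus PBMC co-culture, superantigen-activated, with CD40 read by ELISA 24 h after dosing. Curves fitted in both directions against DMSO. Overt cytotoxicity checked by parallel SRB total-protein staining.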

Tumor necrosis factor (Homo sapiens), sequence (P01375 whole entry, looked up): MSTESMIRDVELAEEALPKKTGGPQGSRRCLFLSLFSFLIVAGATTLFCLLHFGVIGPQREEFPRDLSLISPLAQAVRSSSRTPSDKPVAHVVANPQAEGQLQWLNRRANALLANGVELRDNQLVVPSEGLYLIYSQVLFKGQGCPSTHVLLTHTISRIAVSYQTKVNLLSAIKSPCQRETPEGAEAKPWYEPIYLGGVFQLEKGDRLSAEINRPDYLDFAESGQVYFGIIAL

By AC50 is commonly meant the concentration giving half of the maximal activity seen. Regarding `OC(c1ccc(Cl)cc1)(c1cncnc1)c1ccccc1Cl` (stereo not given), the half-maximal activity concentration (AC50) is 23.2 µM (active) in assay [1]; 4.99 µM (active) in [4]; 10.9 µM (active) in [7]; 20 µM (active) with CD38, CD38 (gene 952); 13.8 µM (active) in the assay with CD40, CD40 (gene 958). Moreover, the outcome in assay [2], in assay [3], in assay [5], in [6] and in assay [8] was inactive.
In the case of `CC(C)(C)c1ccc(CSc2cnn(C(C)(C)C)c(=O)c2Cl)cc1`, the concentration at half-maximal activity (AC50) in [1] was 7.73 µM (active); in assay [2], 20 µM (active); in assay [3], 5.45 µM (active); in assay [5] it was 9.19 µM (active); in [8] it was 15.8 µM (active); with CD38, CD38 (gene 952), 2.4 µM (active). Besides, the AC50 with CD40, CD40 (gene 958) is 4.43 µM (active). In addition, the outcome in assay [4], in assay [6] and in assay [7] was inactive.
For `CC(C)Oc1cc(-n2nc(C(C)(C)C)oc2=O)c(Cl)cc1Cl`, the AC50 in assay [1] was 29.3 µM (active); in [2], 32.7 µM (active); in [3] it was 30.2 µM (active); in [5], 32.7 µM (active); in assay [7], 35.7 µM (active); in assay [8] it was 31.7 µM (active). In addition, the AC50 with CD38, CD38 (gene 952) was 28.7 µM (active); in the assay with CD40, CD40 (gene 958), 29.3 µM (active). Moreover, the result in assay [4] and in assay [6] was inactive.
Regarding `C#CCOS(=O)OC1CCCCC1Oc1ccc(C(C)(C)C)cc1` (stereo not given), the half-maximal activity concentration (AC50) was 12.6 µM (active) in assay [1]; 16.4 µM (active) in [2]; 20 µM (active) in assay [3]; 15.8 µM (active) in assay [5]; 32.6 µM (active) in [6]; 10.1 µM (active) in assay [8]. Also, the half-maximal activity concentration (AC50) is 5.43 µM (active) with CD38, CD38 (gene 952) and 7.36 µM (active) with CD40, CD40 (gene 958). In addition, the outcome in assay [4] and in assay [7] was inactive.
Take `CC1=C(C(=O)Nc2ccccc2)SCCO1`: the outcome in assay [1], in assay [2], in assay [3], in assay [5], in assay [6] and in [7] was inactive. For the same compound, the outcome is “inactive” in assay [8]; “inactive” with CD38, CD38 (gene 952); “inactive” in the assay with CD40, CD40 (gene 958). Further, in assay [4], the AC50 was 8.8 µM (active).
Take `CN(C)C(=S)SSC(=S)N(C)C`: the concentration at half-maximal activity (AC50) in [1] was 22.9 µM (active); in assay [2], 16.1 µM (active); in [3] it was 27.1 µM (active); in assay [4] it was 4.51 µM (active); in assay [5], 14.8 µM (active); in assay [6], 14.5 µM (active). The AC50 in [7] is 13.8 µM (active); in assay [8], 24.6 µM (active); with CD38, CD38 (gene 952), 26.8 µM (active); with CD40, CD40 (gene 958) it was 28 µM (active).
With `Cc1cc(Cl)ccc1OCC(=O)O`, the result in [1], in assay [2], in assay [3], in [4], in assay [5] and in [6] was inactive. For the same compound, the outcome is “inactive” in assay [7]; “inactive” in assay [8]; “inactive” in the assay with CD38, CD38 (gene 952); “inactive” with CD40, CD40 (gene 958).
Regarding `N#Cc1nn(-c2c(Cl)cc(C(F)(F)F)cc2Cl)c(N)c1S(=O)C(F)(F)F` (stereo not given), the AC50 in assay [1] is 31.4 µM (active); in assay [2] it was 35.9 µM (active); in assay [3], 32.4 µM (active); in assay [5], 20 µM (active); in assay [7], 5.27 µM (active); in [8], 31.2 µM (active). Further, the concentration at half-maximal activity (AC50) with CD38, CD38 (gene 952) was 29.7 µM (active); in the assay with CD40, CD40 (gene 958) it was 28.1 µM (active). Also, the outcome in assay [4] and in [6] was inactive.
With `CCNc1nc(Cl)nc(NC(C)C)n1`, the outcome in [1], in assay [2], in [3], in [4], in assay [5] and in [6] was inactive. Also, the outcome in [8] was “inactive”; in the assay with CD38, CD38 (gene 952), “inactive”; in the assay with CD40, CD40 (gene 958), “inactive”. In assay [7], the half-maximal activity concentration (AC50) is 6.09 µM (active).
`COC(=O)C=C(C)OP(=O)(OC)OC`: the outcome in assay [1], in assay [2], in assay [3], in assay [5], in [6] and in assay [7] was inactive. Besides, the outcome was “inactive” in assay [8]; “inactive” in the assay with CD38, CD38 (gene 952); “inactive” with CD40, CD40 (gene 958). For the same compound, the AC50 in assay [4] is 0.37 µM (active).
On to `CS/C(C)=N/OC(=O)N(C)SN(C)C(=O)O/N=C(\C)SC`, for which the AC50 in assay [1] is 29.8 µM (active); in assay [2] it was 15.6 µM (active); in assay [3], 29.9 µM (active); in [5] it was 28.2 µM (active); in assay [6], 32.1 µM (active); in [7], 16.2 µM (active). Moreover, the AC50 in assay [8] is 24.3 µM (active); with CD38, CD38 (gene 952), 26.4 µM (active); in the assay with CD40, CD40 (gene 958), 28.3 µM (active). For the same compound, the outcome in assay [4] was inactive.
On to `COP(N)(=O)SC` (stereo not given), for which the result in [1], in assay [2], in assay [3], in [5], in assay [6] and in assay [7] was inactive. The outcome is “inactive” in assay [8]; “inactive” in the assay with CD38, CD38 (gene 952); “inactive” in the assay with CD40, CD40 (gene 958). Also, in [4], the AC50 was 20 µM (active).
Take `CNC(=O)ON=CC(C)(C)SC`: the result in assay [1], in assay [2], in [3], in assay [5], in assay [6] and in assay [7] was inactive. For the same compound, the outcome is “inactive” in assay [8]; “inactive” in the assay with CD38, CD38 (gene 952); “inactive” with CD40, CD40 (gene 958). In addition, the AC50 in assay [4] is 2.13 µM (active).
As for `CCOC(=O)CC(SP(=S)(OC)OC)C(=O)OCC` (stereo not given), the result in assay [1], in assay [2], in [3], in [4], in assay [5] and in [6] was inactive. Further, the outcome in [7] is “inactive”; in assay [8], “inactive”; with CD38, CD38 (gene 952), “inactive”; in the assay with CD40, CD40 (gene 958), “inactive”.
